# Source: paper PMC7862700, “An all-to-all approach to the identification of sequence-specific readers for epigenetic DNA modifications on cytosine”
# Columns and labels:
# Test in all cases: DAPPL (digital affinity profiling via proximity ligation, sequencing); 10 mM Tris-HCl pH 7.5, 50 mM NaCl, 1 mM DTT, 4% glycerol, room temperature, 30 min; GST-TFs on glutathione beads, 16-mer random dsDNA library, 0.1% formaldehyde crosslink after washing; high values mean tight binding
# [1] = biological target: T1, FLI1 (Homo sapiens, UniProt Q01543 1-452); settings: protein: recombinant; tags: N-terminal GST; dsDNA, one strand shown
# T1 sequence: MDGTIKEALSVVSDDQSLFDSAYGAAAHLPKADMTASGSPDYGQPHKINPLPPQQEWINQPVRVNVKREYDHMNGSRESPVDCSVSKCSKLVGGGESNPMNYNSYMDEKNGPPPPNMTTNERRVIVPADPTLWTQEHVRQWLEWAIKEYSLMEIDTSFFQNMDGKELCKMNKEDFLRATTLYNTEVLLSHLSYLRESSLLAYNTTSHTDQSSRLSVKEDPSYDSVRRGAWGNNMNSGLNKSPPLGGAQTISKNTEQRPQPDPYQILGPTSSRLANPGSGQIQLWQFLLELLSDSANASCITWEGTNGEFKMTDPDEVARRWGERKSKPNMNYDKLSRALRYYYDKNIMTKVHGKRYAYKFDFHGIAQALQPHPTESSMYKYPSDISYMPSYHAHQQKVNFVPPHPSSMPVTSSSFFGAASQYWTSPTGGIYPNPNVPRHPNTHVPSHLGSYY
# Method in brief: (§1)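 GST fusions of human transcription factors were expressed in yeast and captured with glutathione beads. Once given DNA barcodes and pooled alongside a tag-only sample, they were incubated for 30 min at room temperature with 200 nmole of a random double-stranded 16-mer DNA library in Tris/NaCl/DTT/glycerol buffer, then washed, crosslinked (0.1% formaldehyde), proximity-ligated, PCR-amplified and sequenced on an Illumina NextSeq500. The binding signal of each hexamer is its read frequency for a factor divided by its frequency for the tag-only sample.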
# [2] = biological target: T2, ELK1 (Homo sapiens, UniProt P19419 1-428); settings: protein: recombinant; tags: N-terminal GST; dsDNA, one strand shown
# T2 sequence: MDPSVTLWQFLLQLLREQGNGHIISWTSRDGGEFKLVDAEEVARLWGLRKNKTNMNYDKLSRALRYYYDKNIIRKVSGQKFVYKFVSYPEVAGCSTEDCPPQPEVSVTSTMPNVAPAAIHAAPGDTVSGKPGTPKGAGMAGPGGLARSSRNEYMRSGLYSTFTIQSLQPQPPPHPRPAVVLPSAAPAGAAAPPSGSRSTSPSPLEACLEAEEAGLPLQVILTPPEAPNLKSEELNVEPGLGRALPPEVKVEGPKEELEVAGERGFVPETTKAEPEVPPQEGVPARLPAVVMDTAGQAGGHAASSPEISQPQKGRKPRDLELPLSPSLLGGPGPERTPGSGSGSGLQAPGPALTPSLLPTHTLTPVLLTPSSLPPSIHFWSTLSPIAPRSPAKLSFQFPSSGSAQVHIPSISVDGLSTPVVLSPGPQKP
# Method in brief: as §1
# [3] = biological target: T3, GABPA (Homo sapiens, UniProt Q06546 1-454); settings: protein: recombinant; tags: N-terminal GST; dsDNA, one strand shown
# T3 sequence: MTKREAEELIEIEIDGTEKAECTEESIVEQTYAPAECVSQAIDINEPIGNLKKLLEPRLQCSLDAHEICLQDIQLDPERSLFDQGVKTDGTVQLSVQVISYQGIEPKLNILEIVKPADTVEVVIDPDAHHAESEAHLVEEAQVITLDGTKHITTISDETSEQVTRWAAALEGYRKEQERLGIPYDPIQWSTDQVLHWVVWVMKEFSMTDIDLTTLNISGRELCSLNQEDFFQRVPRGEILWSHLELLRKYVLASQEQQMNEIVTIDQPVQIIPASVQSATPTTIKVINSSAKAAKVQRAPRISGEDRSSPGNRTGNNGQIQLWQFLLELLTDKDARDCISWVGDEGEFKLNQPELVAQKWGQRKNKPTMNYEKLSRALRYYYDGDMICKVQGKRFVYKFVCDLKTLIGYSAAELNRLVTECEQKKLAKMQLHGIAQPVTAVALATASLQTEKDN
# Method in brief: as §1
# [4] = biological target: T4, ERG (Homo sapiens, UniProt P11308 1-479); settings: protein: recombinant; tags: N-terminal GST; dsDNA, one strand shown
# T4 sequence: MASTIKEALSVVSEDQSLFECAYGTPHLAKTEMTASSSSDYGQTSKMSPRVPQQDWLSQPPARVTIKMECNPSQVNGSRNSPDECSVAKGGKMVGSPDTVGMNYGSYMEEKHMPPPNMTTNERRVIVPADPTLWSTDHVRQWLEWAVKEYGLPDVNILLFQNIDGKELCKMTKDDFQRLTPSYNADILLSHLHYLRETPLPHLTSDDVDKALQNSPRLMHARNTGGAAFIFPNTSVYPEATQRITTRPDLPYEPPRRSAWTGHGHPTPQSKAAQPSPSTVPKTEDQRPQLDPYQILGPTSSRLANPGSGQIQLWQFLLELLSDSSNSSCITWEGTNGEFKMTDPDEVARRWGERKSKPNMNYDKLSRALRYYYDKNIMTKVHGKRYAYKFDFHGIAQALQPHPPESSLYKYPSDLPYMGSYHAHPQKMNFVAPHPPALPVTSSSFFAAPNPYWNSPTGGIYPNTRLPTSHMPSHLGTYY
# Method in brief: as §1
# [5] = biological target: ELF1 (Homo sapiens, UniProt P32519 1-619); settings: protein: recombinant; tags: N-terminal GST; dsDNA, one strand shown
# Method in brief: as §1
# [6] = biological target: T5, EHF (Homo sapiens, UniProt Q9NZC4 1-300); settings: protein: recombinant; tags: N-terminal GST; dsDNA, one strand shown
# T5 sequence: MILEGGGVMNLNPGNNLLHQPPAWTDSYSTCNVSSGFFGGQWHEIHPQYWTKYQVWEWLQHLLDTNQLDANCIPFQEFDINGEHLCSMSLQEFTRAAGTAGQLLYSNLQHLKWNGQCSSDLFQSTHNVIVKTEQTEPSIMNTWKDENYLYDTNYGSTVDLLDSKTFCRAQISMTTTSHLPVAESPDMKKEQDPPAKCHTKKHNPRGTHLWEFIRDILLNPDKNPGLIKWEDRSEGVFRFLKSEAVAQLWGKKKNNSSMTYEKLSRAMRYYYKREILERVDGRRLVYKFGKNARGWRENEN
# Method in brief: as §1
# [7] = biological target: SPI1 (Homo sapiens, UniProt P17947 1-270); settings: protein: recombinant; tags: N-terminal GST; dsDNA, one strand shown
# Method in brief: as §1
# [8] = biological target: SPIB (Homo sapiens, UniProt Q01892 1-262); settings: protein: recombinant; tags: N-terminal GST; dsDNA, one strand shown
# Method in brief: as §1
# [9] = biological target: T6, ELK3 (Homo sapiens, UniProt P41970 1-407); settings: protein: recombinant; tags: N-terminal GST; dsDNA, one strand shown
# T6 sequence: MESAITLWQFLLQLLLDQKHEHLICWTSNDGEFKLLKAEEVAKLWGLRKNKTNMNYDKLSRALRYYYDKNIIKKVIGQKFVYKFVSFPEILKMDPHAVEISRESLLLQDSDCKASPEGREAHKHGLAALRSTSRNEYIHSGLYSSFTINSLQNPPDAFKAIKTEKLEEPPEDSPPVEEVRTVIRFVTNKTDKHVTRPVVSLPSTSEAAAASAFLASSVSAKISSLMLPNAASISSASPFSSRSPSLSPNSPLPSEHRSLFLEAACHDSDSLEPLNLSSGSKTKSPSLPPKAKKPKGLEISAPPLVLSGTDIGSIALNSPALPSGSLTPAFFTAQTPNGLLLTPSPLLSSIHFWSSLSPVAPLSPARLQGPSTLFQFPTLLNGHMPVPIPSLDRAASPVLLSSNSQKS
# Method in brief: as §1
# [10] = biological target: T7, FEV (Homo sapiens, UniProt Q99581 1-238); settings: protein: recombinant; tags: N-terminal GST; dsDNA, one strand shown
# T7 sequence: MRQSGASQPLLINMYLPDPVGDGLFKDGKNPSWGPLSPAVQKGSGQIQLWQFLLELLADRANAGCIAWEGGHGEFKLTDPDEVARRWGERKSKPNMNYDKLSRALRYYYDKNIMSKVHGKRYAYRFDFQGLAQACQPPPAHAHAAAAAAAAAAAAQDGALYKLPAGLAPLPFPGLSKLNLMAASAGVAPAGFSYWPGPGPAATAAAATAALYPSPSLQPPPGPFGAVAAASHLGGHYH
# Method in brief: as §1
# [11] = biological target: ETV5 (Homo sapiens, UniProt P41161 1-510); settings: protein: recombinant; tags: N-terminal GST; dsDNA, one strand shown
# Method in brief: as §1
# [12] = biological target: HSF1 (Homo sapiens, UniProt Q00613 1-529); settings: protein: recombinant; tags: N-terminal GST; chain copies: 3; dsDNA, one strand shown
# Method in brief: as §1
# [13] = biological target: T8, SPIC (Homo sapiens, UniProt Q8N5J4 1-248); settings: protein: recombinant; tags: N-terminal GST; dsDNA, one strand shown
# T8 sequence: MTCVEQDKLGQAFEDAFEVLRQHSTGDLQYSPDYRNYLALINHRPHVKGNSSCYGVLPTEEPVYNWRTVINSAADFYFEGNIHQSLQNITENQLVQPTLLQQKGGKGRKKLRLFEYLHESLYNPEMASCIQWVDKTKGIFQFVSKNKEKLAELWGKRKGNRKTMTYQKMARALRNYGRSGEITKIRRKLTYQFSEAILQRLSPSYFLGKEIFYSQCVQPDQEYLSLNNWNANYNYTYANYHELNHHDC
# Method in brief: as §1
# [14] = biological target: ELF4 (Homo sapiens, UniProt Q99607 1-663); settings: protein: recombinant; tags: N-terminal GST; dsDNA, one strand shown
# Method in brief: as §1
# [15] = biological target: T9, ELK4 (Homo sapiens, UniProt P28324-2 1-405); settings: protein: recombinant; tags: N-terminal GST; dsDNA, one strand shown
# T9 sequence: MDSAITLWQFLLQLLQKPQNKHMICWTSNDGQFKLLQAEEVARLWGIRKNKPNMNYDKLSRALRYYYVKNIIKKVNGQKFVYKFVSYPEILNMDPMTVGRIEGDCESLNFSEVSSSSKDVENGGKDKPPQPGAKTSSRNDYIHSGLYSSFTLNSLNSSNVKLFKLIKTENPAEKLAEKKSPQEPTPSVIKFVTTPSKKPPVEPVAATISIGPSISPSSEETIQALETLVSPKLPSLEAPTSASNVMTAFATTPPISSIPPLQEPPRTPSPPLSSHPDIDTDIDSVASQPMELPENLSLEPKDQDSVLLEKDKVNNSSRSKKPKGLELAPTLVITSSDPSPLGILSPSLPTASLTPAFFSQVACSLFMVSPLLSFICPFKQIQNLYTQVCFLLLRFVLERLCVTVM
# Method in brief: as §1
# [16] = biological target: T10, ETV2 (Homo sapiens, UniProt O00321 1-342); settings: protein: recombinant; tags: N-terminal GST; dsDNA, one strand shown
# T10 sequence: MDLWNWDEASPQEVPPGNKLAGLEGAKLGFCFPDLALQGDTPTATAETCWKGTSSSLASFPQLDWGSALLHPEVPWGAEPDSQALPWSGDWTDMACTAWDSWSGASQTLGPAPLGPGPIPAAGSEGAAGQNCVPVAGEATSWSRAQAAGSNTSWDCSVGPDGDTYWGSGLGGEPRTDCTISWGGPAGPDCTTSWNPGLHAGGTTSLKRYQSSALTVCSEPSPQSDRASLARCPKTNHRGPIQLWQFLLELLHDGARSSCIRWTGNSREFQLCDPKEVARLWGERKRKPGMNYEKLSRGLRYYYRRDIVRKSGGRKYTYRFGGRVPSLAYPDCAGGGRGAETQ
# Method in brief: as §1
# [17] = biological target: T11, ELF3 (Homo sapiens, UniProt P78545 1-371); settings: protein: recombinant; tags: N-terminal GST; dsDNA, one strand shown
# T11 sequence: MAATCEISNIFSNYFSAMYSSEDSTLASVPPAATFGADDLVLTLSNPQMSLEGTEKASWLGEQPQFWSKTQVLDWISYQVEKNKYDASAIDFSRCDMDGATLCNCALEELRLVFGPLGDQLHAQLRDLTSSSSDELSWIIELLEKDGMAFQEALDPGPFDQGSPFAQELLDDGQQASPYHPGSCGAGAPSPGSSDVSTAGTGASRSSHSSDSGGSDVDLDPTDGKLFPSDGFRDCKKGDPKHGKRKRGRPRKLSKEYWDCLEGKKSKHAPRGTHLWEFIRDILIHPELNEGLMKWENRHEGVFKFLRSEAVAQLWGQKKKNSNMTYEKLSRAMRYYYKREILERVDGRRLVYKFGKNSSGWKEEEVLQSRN
# Method in brief: as §1
# [18] = biological target: ETV1 (Homo sapiens, UniProt P50549 1-477); settings: protein: recombinant; tags: N-terminal GST; dsDNA, one strand shown
# Method in brief: as §1
# Chain of HSF1 (Q00613 whole entry): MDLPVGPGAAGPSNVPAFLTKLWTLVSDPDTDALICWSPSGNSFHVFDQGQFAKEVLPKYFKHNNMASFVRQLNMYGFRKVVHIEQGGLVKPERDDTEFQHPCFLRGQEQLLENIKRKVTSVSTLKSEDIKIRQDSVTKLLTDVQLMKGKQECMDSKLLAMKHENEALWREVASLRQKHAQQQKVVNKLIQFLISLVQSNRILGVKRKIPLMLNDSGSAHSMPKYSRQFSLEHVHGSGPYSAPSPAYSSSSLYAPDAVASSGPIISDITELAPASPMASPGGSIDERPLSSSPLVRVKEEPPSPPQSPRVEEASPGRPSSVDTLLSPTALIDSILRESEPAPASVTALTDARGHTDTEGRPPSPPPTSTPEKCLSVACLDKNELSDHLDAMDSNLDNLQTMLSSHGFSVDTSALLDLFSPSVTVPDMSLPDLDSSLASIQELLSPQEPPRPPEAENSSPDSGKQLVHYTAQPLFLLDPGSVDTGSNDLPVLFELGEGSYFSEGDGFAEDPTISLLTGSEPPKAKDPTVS
# Chain of ELF4 (Q99607 whole entry): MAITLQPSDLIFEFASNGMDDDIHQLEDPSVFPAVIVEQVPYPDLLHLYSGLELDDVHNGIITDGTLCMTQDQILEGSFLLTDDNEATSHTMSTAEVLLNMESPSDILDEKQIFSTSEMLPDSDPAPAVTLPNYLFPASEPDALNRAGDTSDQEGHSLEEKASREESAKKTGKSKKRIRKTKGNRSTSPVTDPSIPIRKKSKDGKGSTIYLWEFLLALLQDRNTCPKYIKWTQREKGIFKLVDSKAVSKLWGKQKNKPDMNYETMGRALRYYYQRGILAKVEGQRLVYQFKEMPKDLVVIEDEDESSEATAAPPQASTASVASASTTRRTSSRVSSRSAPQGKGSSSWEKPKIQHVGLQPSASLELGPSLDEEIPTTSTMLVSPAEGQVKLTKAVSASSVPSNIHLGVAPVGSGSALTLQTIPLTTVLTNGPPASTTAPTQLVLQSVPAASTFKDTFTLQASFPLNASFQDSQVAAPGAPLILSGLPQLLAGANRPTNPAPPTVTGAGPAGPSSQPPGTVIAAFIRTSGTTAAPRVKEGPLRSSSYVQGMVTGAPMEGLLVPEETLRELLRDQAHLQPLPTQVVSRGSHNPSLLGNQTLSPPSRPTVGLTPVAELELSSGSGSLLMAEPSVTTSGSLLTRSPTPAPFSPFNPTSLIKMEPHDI
# Chain of ELF1 (P32519 whole entry): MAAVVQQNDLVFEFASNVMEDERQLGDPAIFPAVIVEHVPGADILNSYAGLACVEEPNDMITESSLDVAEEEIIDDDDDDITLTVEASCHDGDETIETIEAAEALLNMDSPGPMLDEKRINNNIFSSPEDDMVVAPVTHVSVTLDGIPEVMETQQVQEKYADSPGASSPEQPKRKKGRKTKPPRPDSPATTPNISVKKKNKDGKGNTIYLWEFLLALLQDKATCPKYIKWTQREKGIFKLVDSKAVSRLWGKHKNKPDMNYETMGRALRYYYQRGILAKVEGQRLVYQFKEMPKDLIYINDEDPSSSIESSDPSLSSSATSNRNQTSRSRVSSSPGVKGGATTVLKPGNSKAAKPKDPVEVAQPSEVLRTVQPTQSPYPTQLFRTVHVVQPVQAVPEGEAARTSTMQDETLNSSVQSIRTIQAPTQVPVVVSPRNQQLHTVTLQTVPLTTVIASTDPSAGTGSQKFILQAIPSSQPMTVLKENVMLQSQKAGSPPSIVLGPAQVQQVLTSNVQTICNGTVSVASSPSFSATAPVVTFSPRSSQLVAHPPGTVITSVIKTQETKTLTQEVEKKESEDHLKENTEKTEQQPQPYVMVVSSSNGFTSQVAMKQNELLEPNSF
# Chain of ETV5 (P41161 whole entry): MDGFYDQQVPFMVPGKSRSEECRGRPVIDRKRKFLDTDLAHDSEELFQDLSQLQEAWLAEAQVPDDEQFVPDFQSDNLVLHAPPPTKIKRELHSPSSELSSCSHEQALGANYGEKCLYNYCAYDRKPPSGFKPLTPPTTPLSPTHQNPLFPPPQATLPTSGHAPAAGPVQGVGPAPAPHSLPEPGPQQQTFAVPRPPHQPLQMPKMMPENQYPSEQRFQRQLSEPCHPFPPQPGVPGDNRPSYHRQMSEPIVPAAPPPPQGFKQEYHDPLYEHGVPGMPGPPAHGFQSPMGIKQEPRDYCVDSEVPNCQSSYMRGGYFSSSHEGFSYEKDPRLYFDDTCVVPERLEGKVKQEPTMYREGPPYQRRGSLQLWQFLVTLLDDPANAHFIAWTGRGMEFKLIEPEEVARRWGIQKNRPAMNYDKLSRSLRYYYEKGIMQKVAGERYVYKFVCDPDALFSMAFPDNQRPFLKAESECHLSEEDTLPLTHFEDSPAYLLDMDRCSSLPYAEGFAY
# Chain of SPIB (Q01892 whole entry): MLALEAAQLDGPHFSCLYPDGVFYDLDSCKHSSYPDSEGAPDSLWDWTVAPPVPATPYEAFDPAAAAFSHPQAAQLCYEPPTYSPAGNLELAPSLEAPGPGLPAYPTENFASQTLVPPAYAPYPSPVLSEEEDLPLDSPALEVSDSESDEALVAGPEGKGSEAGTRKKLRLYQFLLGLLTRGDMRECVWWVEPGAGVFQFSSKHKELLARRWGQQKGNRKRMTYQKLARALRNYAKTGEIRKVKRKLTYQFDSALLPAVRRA
# Chain of ETV1 (P50549 whole entry): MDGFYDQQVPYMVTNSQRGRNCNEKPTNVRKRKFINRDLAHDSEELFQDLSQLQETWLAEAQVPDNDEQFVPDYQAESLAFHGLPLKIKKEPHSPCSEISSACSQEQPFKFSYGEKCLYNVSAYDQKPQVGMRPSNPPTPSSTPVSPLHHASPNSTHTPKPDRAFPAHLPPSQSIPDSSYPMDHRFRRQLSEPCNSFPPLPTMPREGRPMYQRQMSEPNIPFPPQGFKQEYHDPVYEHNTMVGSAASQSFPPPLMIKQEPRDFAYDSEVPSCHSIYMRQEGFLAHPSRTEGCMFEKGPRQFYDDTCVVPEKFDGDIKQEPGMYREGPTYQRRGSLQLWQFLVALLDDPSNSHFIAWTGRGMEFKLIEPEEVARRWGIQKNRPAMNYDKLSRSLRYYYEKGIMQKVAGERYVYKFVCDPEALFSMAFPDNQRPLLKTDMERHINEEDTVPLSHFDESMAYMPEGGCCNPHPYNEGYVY
sequence,measurement,setting,value
GGTTCC,binding signal,[1],"1.52 fold enrichment (6-mer frequency, TF over GST control)"
same,binding signal,[2],"1.64 fold enrichment (6-mer frequency, TF over GST control)"
same,binding signal,[3],"1.37 fold enrichment (6-mer frequency, TF over GST control)"
same,binding signal,[4],"1.54 fold enrichment (6-mer frequency, TF over GST control)"
same,binding signal,[5],"1.53 fold enrichment (6-mer frequency, TF over GST control)"
same,binding signal,[6],"1.59 fold enrichment (6-mer frequency, TF over GST control)"
same,binding signal,[7],"1.75 fold enrichment (6-mer frequency, TF over GST control)"
same,binding signal,[8],"1.59 fold enrichment (6-mer frequency, TF over GST control)"
same,binding signal,[9],"1.52 fold enrichment (6-mer frequency, TF over GST control)"
same,binding signal,[10],"1.68 fold enrichment (6-mer frequency, TF over GST control)"
same,binding signal,[11],"1.57 fold enrichment (6-mer frequency, TF over GST control)"
same,binding signal,[12],"1.13 fold enrichment (6-mer frequency, TF over GST control)"
same,binding signal,[13],"1.38 fold enrichment (6-mer frequency, TF over GST control)"
same,binding signal,[14],"1.44 fold enrichment (6-mer frequency, TF over GST control)"
same,binding signal,[15],"1.38 fold enrichment (6-mer frequency, TF over GST control)"
same,binding signal,[16],"1.32 fold enrichment (6-mer frequency, TF over GST control)"
same,binding signal,[17],"1.7 fold enrichment (6-mer frequency, TF over GST control)"
same,binding signal,[18],"1.63 fold enrichment (6-mer frequency, TF over GST control)"
